Some test systems named below: DU-145 prostate; K-562 leukemia; MALME-3M melanoma; MDA-MB-231 breast; RXF 393 renal; SF-268 CNS; SF-295 CNS; SF-539 CNS; UACC-257 melanoma; M14 melanoma; HCT-15 colon; HT29 colon; SNB-75 CNS; SNB-19 CNS; U251 CNS; PC-3 prostate; SK-MEL-5 melanoma; UACC-62 melanoma; LOX IMVI melanoma; SK-MEL-28 melanoma.
Holding throughout (test): NCI-60 one-dose screen, 48 h (100 = growth as untreated, 0 = no growth, -100 = all killed)
Settings in all cases: 10 µM unless noted

About 83,000 compounds went through this panel and 20% of them were active in at least one assay; those are over-represented in the sample as a whole.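 How to read the values: 0–100, growth inhibition (40 = 60% inhibited); 0, no net growth; -100 to 0, cell death (-40 = 40% of starting cells died; -100 = all dead).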 Unmarked numbers belong to inactive results. Activity calls are given as the source filed them. How the source made its calls: active means growth percent below 10; inactive means the rest.

As for `CSc1ccc(Cl)c(C(=O)Nc2sccc2C(N)=O)c1`, the growth in the assay on DU-145 prostate was 102%; in the assay on K-562 leukemia, 110%; with MALME-3M melanoma, 141%; in the assay on MDA-MB-231 breast, 99%; with RXF 393 renal, 60.2%; with SF-268 CNS, 93.7%. Also, the growth is 123% in the assay on SF-295 CNS; 99.8% in the assay on SF-539 CNS; 104% in the assay on UACC-257 melanoma; 123% in the assay with M14 melanoma; 98.8% in the assay with HCT-15 colon; 118% in the assay on HT29 colon. Besides, the growth in the assay on SNB-75 CNS was 105%; in the assay with SNB-19 CNS, 80.6%; with U251 CNS, 94.3%; in the assay with PC-3 prostate, 83.8%; in the assay on SK-MEL-5 melanoma, 95%; in the assay with UACC-62 melanoma, 81.1%. Also, the growth in the assay on LOX IMVI melanoma was 100%; with SK-MEL-28 melanoma it was 102%.
`CC(=[N-])N1CCC[C@@H](Nc2c3ccccc3nc3ccccc23)C1.[Cl][Pt].[NH-]CCC[NH-]`: the growth is 5.94% (active) with DU-145 prostate; 19.2% with K-562 leukemia; 20.7% in the assay with MALME-3M melanoma; 46.9% in the assay with MDA-MB-231 breast; -24.3% (active) in the assay on RXF 393 renal; 62.3% with SF-268 CNS. The growth with SF-295 CNS is 56.8%; with SF-539 CNS, 36.9%; in the assay with UACC-257 melanoma it was 66.9%; with M14 melanoma it was 65.3%; in the assay on HCT-15 colon, 48.2%; with HT29 colon, 1.38% (active). Further, the growth was 3.22% (active) with SNB-75 CNS; 53.3% with SNB-19 CNS; 44.3% in the assay on U251 CNS; 70.6% in the assay with PC-3 prostate; -84.4% (active) with SK-MEL-5 melanoma; -63.3% (active) with UACC-62 melanoma. The growth is 27.9% in the assay on LOX IMVI melanoma and 2.14% (active) with SK-MEL-28 melanoma.
`OC(CBr)c1ccnc2ccccc12` (stereo not given): the growth in the assay with DU-145 prostate was 109%; in the assay with K-562 leukemia it was 92%; in the assay on MALME-3M melanoma, 96.3%; with MDA-MB-231 breast, 103%; with RXF 393 renal it was 107%; with SF-268 CNS it was 100%. Moreover, the growth in the assay with SF-295 CNS was 96.6%; in the assay on SF-539 CNS it was 102%; in the assay with UACC-257 melanoma, 99.6%; in the assay with M14 melanoma it was 98%; in the assay on HCT-15 colon, 103%; in the assay with HT29 colon it was 85.1%. The growth is 94.8% with SNB-75 CNS; 104% with SNB-19 CNS; 95.8% in the assay with U251 CNS; 88.8% with PC-3 prostate; 106% in the assay with SK-MEL-5 melanoma; 95.1% in the assay on UACC-62 melanoma. For the same compound, the results for the growth in the assay on LOX IMVI melanoma and in the assay on SK-MEL-28 melanoma were 96.3% and 109%, respectively.
For the compound `COc1cc2ccccc2cc1C(=O)NC(=S)Nc1ccc(-c2nc3ccccc3[nH]2)cc1`, the growth in the assay with DU-145 prostate is 56.1%; in the assay with K-562 leukemia, 75.6%; in the assay on MALME-3M melanoma, 48%; in the assay on MDA-MB-231 breast, 52.9%; in the assay with RXF 393 renal, 86.2%; in the assay on SF-268 CNS, 62%. For the same compound, the growth in the assay on SF-295 CNS was 80.5%; in the assay on SF-539 CNS it was 14.7%; in the assay on UACC-257 melanoma it was 98%; in the assay on M14 melanoma, 79.3%; in the assay with HCT-15 colon it was 78.5%; with HT29 colon it was 72.7%. Moreover, the growth in the assay on SNB-75 CNS was 54.4%; in the assay on SNB-19 CNS, 86.6%; with U251 CNS, 75.2%; in the assay with PC-3 prostate, 90.6%; in the assay with SK-MEL-5 melanoma, 42.5%; with UACC-62 melanoma it was 93%. In addition, the growth is 60.5% with LOX IMVI melanoma and 90.1% in the assay on SK-MEL-28 melanoma.
As for `CCOc1cc(C2C(Cl)C(=O)N2n2cnnc2)ccc1O` (stereo not given), the growth with DU-145 prostate was 110%; in the assay with K-562 leukemia, 104%; with MALME-3M melanoma, 99.5%; with MDA-MB-231 breast, 106%; in the assay on RXF 393 renal, 93.4%; with SF-268 CNS, 92.4%. Also, the growth with SF-295 CNS was 105%; in the assay on SF-539 CNS, 101%; in the assay with UACC-257 melanoma it was 88.9%; in the assay on M14 melanoma, 95.4%; in the assay with HCT-15 colon, 103%; in the assay on HT29 colon it was 96.9%. The growth in the assay with SNB-75 CNS is 72.5%; with SNB-19 CNS, 102%; in the assay with U251 CNS it was 98.5%; in the assay on PC-3 prostate, 91.1%; in the assay on SK-MEL-5 melanoma, 106%; in the assay on UACC-62 melanoma, 95.5%. Also, the results for the growth with LOX IMVI melanoma and with SK-MEL-28 melanoma were 101% and 105%, respectively.
On to `CC(C)(C)Nc1c(-c2c3ccccc3cc3ccccc23)nc2ccccn12`, for which the growth is 92.7% in the assay on DU-145 prostate; 42% with K-562 leukemia; 80.6% in the assay with MALME-3M melanoma; 80.7% with MDA-MB-231 breast; 82.4% in the assay on RXF 393 renal; 82.9% in the assay with SF-268 CNS. The growth was 69.7% in the assay with SF-295 CNS; 78.2% with SF-539 CNS; 75.5% in the assay on UACC-257 melanoma; 70.3% with M14 melanoma; 79.7% in the assay with HCT-15 colon; 55.3% with HT29 colon. Besides, the growth is 64% with SNB-75 CNS; 74.1% in the assay with SNB-19 CNS; 68.2% in the assay on U251 CNS; 37.9% with PC-3 prostate; 84% in the assay on SK-MEL-5 melanoma; 50.6% in the assay with UACC-62 melanoma. In addition, the growth in the assay with LOX IMVI melanoma was 85.9%; with SK-MEL-28 melanoma, 82.2%.
For the compound `Cc1cc(-c2ccc(N(C)C)cc2)c2sc(=O)[nH]c2n1`, the growth in the assay with DU-145 prostate was 98.8%; in the assay on K-562 leukemia it was 24.5%; in the assay on MALME-3M melanoma, 71.1%; with MDA-MB-231 breast, 71.4%; in the assay on RXF 393 renal it was 51.2%; in the assay with SF-268 CNS, 69.5%. Moreover, the growth is 48.6% in the assay with SF-295 CNS; 52.9% with SF-539 CNS; 81.4% with UACC-257 melanoma; 44.5% with M14 melanoma; 29.4% in the assay on HCT-15 colon; 70% with HT29 colon. Besides, the growth in the assay on SNB-75 CNS was 53.2%; with SNB-19 CNS, 55.7%; in the assay on U251 CNS, 50.2%; in the assay on PC-3 prostate, 80.8%; with SK-MEL-5 melanoma, 33.3%; in the assay on UACC-62 melanoma it was 42.5%. In addition, the growth in the assay on LOX IMVI melanoma is 51.6%; in the assay on SK-MEL-28 melanoma, 69%.
As for `COc1cc2c(cc1OC)-c1ccc3cc4c(cc3c1N(CCCN(C)C)C2)OCO4`, the growth was 38.9% in the assay with DU-145 prostate; 20.6% in the assay with K-562 leukemia; 58.2% in the assay on MALME-3M melanoma; 36.3% in the assay on MDA-MB-231 breast; 35.1% in the assay with RXF 393 renal; 34% in the assay with SF-268 CNS. The growth with SF-295 CNS was 42.7%; in the assay on SF-539 CNS it was 40.2%; in the assay on UACC-257 melanoma it was 34.6%; with M14 melanoma it was 33.2%; in the assay on HCT-15 colon it was 52%; in the assay with HT29 colon, 11.5%. Besides, the growth in the assay with SNB-75 CNS was 44.1%; with SNB-19 CNS, 25.3%; with U251 CNS, 18.2%; in the assay with PC-3 prostate, 23%; in the assay with SK-MEL-5 melanoma, 43.9%; in the assay with UACC-62 melanoma it was 44%. Moreover, the results for the growth with LOX IMVI melanoma and in the assay on SK-MEL-28 melanoma were 19.5% and 58.8%, respectively.

The record behind these values is PubChem BioAssay (NCI).
